# From PubChem BioAssay AID651791 (National Center for Advancing Translational Sciences (NCATS), 2012)
# Inconclusive results are not listed. The source made the active and inactive calls. Calls follow the shape of the dose curve; as a rule, active = well fitted inhibition curve with a large enough effect; inconclusive = small, poorly fitted or top-dose-only effect; inactive = no such curve, though single readings can be large or run the other way.
# Experiment: InCell qHTS Assay for Inhibitors of the mTORC1 Signaling Pathway in MEF (Tsc2-/-, p53-/-) Cells: Hit Validation;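 also: phospho-S6 Ser235/236 signal normalized to propidium iodide cell count per well; nearly all actives have a fitted effect of over 75% in size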
# Details: phospho-rpS6 immunofluorescence, 24 h; activity change, negative = inhibition: at 38.3 µM (top of the series)
# Potency is read from the fitted curve at half-maximal effect.
smiles,measurement,value
O=C(NCC(c1cccs1)S(=O)(=O)c1cccs1)c1ccccc1 (stereo not given),"activity change, negative = inhibition",-100%
Cc1c(C(=O)OC2CCC(C)CC2)[nH]c2c1C(=O)CC(c1ccc(F)cc1)C2 (stereo not given),"activity change, negative = inhibition",-1.27%
CCOC(=O)c1cnc2ccc(OCC)cc2c1NCCc1ccc(OC)c(OC)c1,"activity change, negative = inhibition",-100%
CCOC(=O)c1c(NC(=O)c2nc(S(C)(=O)=O)ncc2Cl)sc(C(C)=O)c1C,Potency,3.69 µM (active)
C=C(C)CSc1nc(-c2ccccc2)cc(-c2ccc(OC)cc2)c1C#N,"activity change, negative = inhibition",-100%
Cc1ccc(-c2nn(C)c(=O)c3ccccc23)cc1S(=O)(=O)NCCCN(C)C,"activity change, negative = inhibition",-100%
Cc1cccc(N2CCN(C(=O)c3ccc(CS(=O)c4cccc(Cl)c4)o3)CC2)c1C (stereo not given),"activity change, negative = inhibition",-17.3%
CN1CCN(C(CNC(=O)C(=O)Nc2cccc(Cl)c2)c2ccc3c(c2)OCO3)CC1 (stereo not given),"activity change, negative = inhibition",-100%
O=C(Nc1ccc(-c2cc(C(F)(F)F)nn2-c2ccccc2)cc1)c1cccc(F)c1,"activity change, negative = inhibition",-100%
CCOc1ccc(-c2nc(SCC(=O)c3ccccc3)n[nH]2)cc1,"activity change, negative = inhibition",-2.9%
CCOC(=O)c1cnc2c(ccc3ccccc32)c1Nc1ccc(OC)cc1OC,"activity change, negative = inhibition",-100%
COc1cc(C(=O)N(CCCN(C)C)c2nc3c(OC)cccc3s2)cc(OC)c1OC,"activity change, negative = inhibition",-100%
COc1ccccc1CCNC(=O)C1CCN(c2nnc(-n3cccc3CNc3ccc(C)cc3)s2)CC1,"activity change, negative = inhibition",-100%
COc1ccc(S(=O)(=O)N(C(=O)c2ccncc2)c2ccc3oc(C)c(C(C)=O)c3c2)cc1,"activity change, negative = inhibition",-100%
O=C(NCc1ccc(Cl)cc1)C(=O)NCC(c1cccs1)S(=O)(=O)c1ccc(Cl)cc1 (stereo not given),"activity change, negative = inhibition",-100%
CCOc1ccc(C(=O)NCCc2sc(-c3ccc(C)cc3)nc2C)cc1,"activity change, negative = inhibition",-100%
CCCN1C(=O)C(O)(CC(=O)c2ccc(CC)cc2)c2ccccc21 (stereo not given),"activity change, negative = inhibition",-100%
COc1ccc(CN2CCN(c3ncnc4sc5c(c34)CCCC5)CC2)cc1F,"activity change, negative = inhibition",-100%
Cc1cc(OCC(=O)Nc2cc(-c3nc4ccccc4[nH]3)ccc2C)ccc1Cl,"activity change, negative = inhibition",-100%
O=C(Nc1ccc(Cl)cc1)c1cc(S(=O)(=O)N2CCCc3ccccc32)ccc1F,"activity change, negative = inhibition",-100%
CCOCc1cc(CN2CCN(c3ccccc3OC)CC2)c(O)c2ncccc12,Potency,2.07 µM (active)
Cc1ccc(-c2nc3sccn3c2Nc2ccc(C)c(C)c2)cc1,"activity change, negative = inhibition",-100%
COc1cc(C)ccc1OCCn1c(-c2ccc(Cl)cc2)nc2ccccc2c1=O,"activity change, negative = inhibition",-100%
Nc1nnc(SCC(=O)Nc2cccc(F)c2)s1,"activity change, negative = inhibition",-100%
COc1ccc(-c2[nH]nc3nc(-c4cc(OC)c(OC)c(OC)c4)cc(C(=O)O)c23)cc1,"activity change, negative = inhibition",-100%
COc1ccc(Cl)cc1S(=O)(=O)NCc1ccc2c(c1)CCN2C(=O)c1cccc(C)c1,"activity change, negative = inhibition",-8.71%
CC(=O)N1CCCc2cc(S(=O)(=O)N(Cc3ccccc3)C(C)C)ccc21,"activity change, negative = inhibition",-100%
CCc1ccc(NC(=O)Cn2c(=O)n(-c3ccc(OC)cc3)c(=O)c3ccc(C(=O)NCc4ccc(C)cc4)cc32)cc1,Potency,13.1 µM (active)
O=C(CN(CCc1ccccc1)S(=O)(=O)c1ccccc1)NCc1ccc(Cl)cc1,"activity change, negative = inhibition",-100%
Cc1ccc(NC(=O)Cn2cc(C(=O)C3CCCCC3)c3ccccc32)cc1,"activity change, negative = inhibition",-100%
COc1ccc(CCN2C(=O)c3[nH]nc(-c4ccccc4O)c3C2c2cccc(OC)c2)cc1 (stereo not given),"activity change, negative = inhibition",-28.2%
CC1=Nc2cc(C(=O)NC3CCCCC3)ccc2Sc2ccc(Cl)cc21,"activity change, negative = inhibition",-100%
Cc1ccc(CNS(=O)(=O)c2cc(C(=O)Nc3cccc(C(F)(F)F)c3)ccc2F)cc1,"activity change, negative = inhibition",-100%
COCCCNC(=O)c1cc2c(=O)oc3ccc(C)cc3c2s1,"activity change, negative = inhibition",-100%
O=C(Cn1cc(SCc2ccccc2)c2ccccc21)N1CCCCCC1,"activity change, negative = inhibition",-100%
CCC1CN(C(=O)NCc2ccc(F)cc2)c2cc(C)ccc2O1 (stereo not given),"activity change, negative = inhibition",-100%
CC(C)Cc1ccc(S(=O)(=O)N2CCC(c3ccncc3)CC2)cc1,"activity change, negative = inhibition",-100%
COc1ccccc1NC(=O)C1=C(C)Nc2nc(SCc3ccccc3)nn2C1c1cccs1 (stereo not given),"activity change, negative = inhibition",-100%
Cc1ccccc1S(=O)Cc1ccc(C(=O)N2CCN(c3cccc(C)c3C)CC2)o1 (stereo not given),"activity change, negative = inhibition",-28.4%
CCOc1cc(CNc2ccc(O)cc2)ccc1OCc1ccc(Cl)cc1,"activity change, negative = inhibition",-100%
CCc1ccc(NC(=O)Cn2nc(C(F)(F)F)c3c2CCCC3)cc1,"activity change, negative = inhibition",-100%
CCCN1C(=O)C(O)(CC(=O)c2ccc(C(C)C)cc2)c2ccccc21 (stereo not given),"activity change, negative = inhibition",-100%
COc1ccc(-c2nc(S(=O)(=O)c3ccc(Cl)cc3)c(N3CCCCCC3)o2)cc1,"activity change, negative = inhibition",-100%
COc1ccc(Oc2nc3c(C)cccn3c(=O)c2/C=C(\C#N)c2nc3ccccc3[nH]2)cc1,"activity change, negative = inhibition",-100%
CCc1ccc(OCC(=O)N(Cc2ccc(C)cc2)Cc2ccco2)cc1,"activity change, negative = inhibition",-100%
CCOc1ccc(NC(=O)N(Cc2c[nH]c3ccccc23)C2CCCCCC2)cc1,"activity change, negative = inhibition",-100%
Cc1nn(C(C)C(=O)NC2CCCCC2)c(=O)c2c1sc1ccccc12 (stereo not given),"activity change, negative = inhibition",-100%
C#CCN1C(=O)C(O)(CC(=O)c2ccc(OC)c(OC)c2)c2cc(Br)ccc21 (stereo not given),"activity change, negative = inhibition",-100%
O=S(=O)(NCc1nc2cccnc2n1Cc1ccccc1Cl)c1ccc(F)c(Cl)c1,"activity change, negative = inhibition",-100%
COc1cc(Nc2nc(SCC(=O)c3ccc(Cl)c(Cl)c3)nc3ccccc23)cc(OC)c1,"activity change, negative = inhibition",-16.4%
COc1ccc(OC)c(NC2=C(c3ccccc3)C(=O)c3ccccc32)c1,"activity change, negative = inhibition",-9.58%
CCOC(=O)N1CCN(Cc2nc3cc(NC(=O)CC)ccc3n2C(C)C)CC1,"activity change, negative = inhibition",-100%
Cc1ccccc1NC(=O)c1c(NC(=O)C(F)(F)F)sc2c1CCCCC2,"activity change, negative = inhibition",-100%
CCC(C)S(=O)(=O)c1oc(-c2cccs2)nc1S(=O)(=O)c1ccccc1 (stereo not given),Potency,1.17 µM (active)
CCCC1=Nc2cc(C(=O)NC3CCCC3)ccc2Sc2ccc(C)cc21,"activity change, negative = inhibition",-100%
COc1ccc2c(CNCCc3cccs3)c(C(=O)O)n(Cc3ccc(F)cc3Cl)c2c1,"activity change, negative = inhibition",-100%
Cc1cc(NCc2ccc(Cl)cc2)n2cnnc2n1,"activity change, negative = inhibition",-100%
CCOC(=O)c1ccc(N2C(=O)c3n[nH]c(C)c3C2c2cccc(Br)c2)cc1 (stereo not given),"activity change, negative = inhibition",-100%
CCCC1=Nc2cc(C(=O)NCCOC)ccc2Sc2ccccc21,"activity change, negative = inhibition",-100%
Cc1cccc(-n2nnnc2S(C)(=O)=O)c1,Potency,3.29 µM (active)
Cc1ccc2c(c1)cc(C(=O)Nc1ccccc1C)n2C,"activity change, negative = inhibition",-18.6%
COC(=O)c1ccccc1NC(=O)c1nc(S(=O)(=O)Cc2cccc(C)c2)ncc1Cl,Potency,3.69 µM (active)
COc1ccc(C)cc1NC(=O)CSc1ccc(-c2ccccn2)nn1,"activity change, negative = inhibition",-100%
CCn1c(CC2C(=O)N(C)c3ccc(Br)cc32)nc2ccccc2c1=O (stereo not given),"activity change, negative = inhibition",-100%
Cc1cccc(-n2ncc3c(Nc4c(C)cc(C)cc4C)ncnc32)c1,"activity change, negative = inhibition",-100%
CCOc1ccccc1NC(=O)CN1C(=O)C(=O)c2ccccc21,"activity change, negative = inhibition",-100%
COc1ccc(OCC(=O)NCc2ccc3c(c2)CCN3C(=O)c2cccc(C)c2)cc1,"activity change, negative = inhibition",-100%
COc1ccc(Cn2c(C(=O)O)c(CNCc3ccccc3F)c3ccc(OC)cc32)cc1,"activity change, negative = inhibition",-100%
CCCCN1C(=O)C(O)(c2c(C)[nH]c3ccccc23)c2cc(Br)ccc21 (stereo not given),"activity change, negative = inhibition",-21.8%
CC(C)c1nnc(NC(=O)c2nc(S(=O)(=O)Cc3ccccc3)ncc2Cl)s1,Potency,3.29 µM (active)
CCc1ccccc1NC(=O)CSCc1cnn(-c2ccccc2)c1-n1cccc1,"activity change, negative = inhibition",-100%
COc1ccc(NC(=O)CSc2nc3ccccc3n2Cc2cccc(OC)c2)cc1,"activity change, negative = inhibition",-100%
Cc1nn(CCCC(=O)NCc2cccc(Cl)c2)c(=O)c2c1sc1ccccc12,"activity change, negative = inhibition",-100%
CCOc1ccc(S(=O)(=O)NCCc2sc(-c3ccc(C)cc3)nc2C)cc1,"activity change, negative = inhibition",-100%
COc1ccc(Cn2c(C(=O)O)c(CNCc3ccc(SC)cc3)c3ccc(OC)cc32)cc1,"activity change, negative = inhibition",-100%
